In PubChem BioAssay (NCATS) one finds max response, Potency and outcome data, which are given here for 15 compounds.

The test system of one experiment is HaCat. Nature of the experiment: Cytotoxic Profiling of Annotated Libraries Using Quantitative High-Throughput Screening (AID 1296008). Note: nearly all actives have a fitted effect of over 60% in size. Note: potency is the fitted concentration of half-maximal effect. The note with it: Five cell lines viability, CellTiter-Glo ATP luminescence, 48-72 h; max response: stronger effect = lower value. In a few lines:
(§1)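 Cytotoxicity was measured as CellTiter-Glo ATP luminescence, read after 10 min at room temperature. Compound treatment of the cells lasted 48 or 72 hr at 37 degrees Celsius in a qHTS format.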

In the next experiment the test system is MCC-13. Briefly: qHTS assay to identify novel small-molecules to repurpose for Merkel cell carcinoma treatment (AID 1296009). Note: nearly all actives have a fitted effect of over 60% in size. Note: potency is the fitted concentration of half-maximal effect. The note with it: MCC and control cell lines, CellTiter-Glo viability, 72 h; series mostly up to 46 µM. In a few lines: (§2)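 After compound transfer in DMSO, plates were kept 72 hr at 37 degree celsius. Luminescent ATP signal from CellTiter-Glo served as viability measure, normalized against DMSO and no-cell controls.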
Background: In qHTS, concentration-response curves come from the screen itself.

The subject of a further experiment is MCC-26. The experiment is described as above. The note with it: MCC and control cell lines, CellTiter-Glo viability, 72 h; series mostly up to 46 µM. In a few lines: as §2
In general terms: ATP-based viability assays read luminescence as a measure of living cells.

For the next experiment, the system named is MKL-2. The experiment is described as above. The note with it: MCC and control cell lines, CellTiter-Glo viability, 72 h; series mostly up to 46 µM. In a few lines:
as §2

The next experiment deals with C33A. Nature of the experiment: Primary qHTS to identify gynecologic anti-cancer compounds using libraries of approved drugs and bioactive compounds (AID 1345084). Note: nearly all actives have a fitted effect of over 55% in size. The note with it: Gynecologic cancer cell panel viability, ATPlite luminescence, 48 h; series mostly up to 57.5 µM. In a few lines:
(§3)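 In this quantitative HTS, cell killing is estimated from loss of ATP-dependent luciferase light. Cells see five compound concentrations over a 48 h exposure.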

A further experiment has as its system CAOV3. The experiment is described as above. The note with it: Gynecologic cancer cell panel viability, ATPlite luminescence, 48 h; series mostly up to 57.5 µM. In a few lines:
as §3

For another experiment, the system named is CASKI. The description is as above. The note with it: Gynecologic cancer cell panel viability, ATPlite luminescence, 48 h; series mostly up to 57.5 µM. In a few lines: as §3
The test system of a further experiment is Es-2. The description is as above. The note with it: Gynecologic cancer cell panel viability, ATPlite luminescence, 48 h; series mostly up to 57.5 µM. In a few lines: as §3
In the next experiment the test system is HeLa. Described as above. The note with it: Gynecologic cancer cell panel viability, ATPlite luminescence, 48 h; series mostly up to 57.5 µM. In a few lines:
as §3

The subject of experiment [1] is Hek293T. Described as above. The note with it: Gynecologic cancer cell panel viability, ATPlite luminescence, 48 h, control line for the selectivity index; series mostly up to 57.5 µM. In a few lines:
as §3

A further experiment deals with JEG-3. The experiment is described as above. The note with it: Gynecologic cancer cell panel viability, ATPlite luminescence, 48 h; series mostly up to 57.5 µM. In a few lines:
as §3

For the next experiment, the system named is OV90. The description is as above. The note with it: Gynecologic cancer cell panel viability, ATPlite luminescence, 48 h; series mostly up to 57.5 µM. In a few lines: as §3
For a further experiment, the system named is NIH3T3. Nature of the experiment: Cytotoxic Profiling of Annotated Libraries Using Quantitative High-Throughput Screening (AID 1296008). Note: nearly all actives have a fitted effect of over 60% in size. Note: potency is the fitted concentration of half-maximal effect. The note with it: Five cell lines viability, CellTiter-Glo ATP luminescence, 48-72 h; max response: stronger effect = lower value. In a few lines: as §1
A further experiment deals with MKL-1. Briefly: qHTS assay to identify novel small-molecules to repurpose for Merkel cell carcinoma treatment (AID 1296009). Note: nearly all actives have a fitted effect of over 60% in size. Note: potency is the fitted concentration of half-maximal effect. The note with it: MCC and control cell lines, CellTiter-Glo viability, 72 h; series mostly up to 46 µM. In a few lines: as §2
The test system of another experiment is UISO. Described as above. The note with it: MCC and control cell lines, CellTiter-Glo viability, 72 h; series mostly up to 46 µM. In a few lines: as §2
The subject of a further experiment is WaGa. The description is as above. The note with it: MCC and control cell lines, CellTiter-Glo viability, 72 h; series mostly up to 46 µM. In a few lines: as §2
Another experiment relates to KB-3-1. Nature of the experiment: Cytotoxic Profiling of Annotated Libraries Using Quantitative High-Throughput Screening (AID 1296008). Note: nearly all actives have a fitted effect of over 60% in size. Note: potency is the fitted concentration of half-maximal effect. The note with it: Five cell lines viability, CellTiter-Glo ATP luminescence, 48-72 h; max response: stronger effect = lower value. In a few lines:
as §1

The test system of experiment [2] is HEK293T. Nature of the experiment: qHTS assay to identify novel small-molecules to repurpose for Merkel cell carcinoma treatment (AID 1296009). Note: nearly all actives have a fitted effect of over 60% in size. Note: potency is the fitted concentration of half-maximal effect. The note with it: MCC and control cell lines, CellTiter-Glo viability, 72 h; at 44.8 µM (top of the series) unless noted. In a few lines:
as §2

Results filed as inconclusive are left out. Values without a mark were called inactive. Activity calls are given as the source filed them. Calls come from the whole dose curve; as a rule, active = well fitted curve in the direction sought with a large enough effect; inconclusive = small, poorly fitted or top-dose-only effect, or another doubt; inactive = no such curve, though single readings can be large; an effect the other way counts as inactive or inconclusive.
% is set by controls: 0 for no effect and ±100 for the full control effect.

For `CCCC(=O)c1cc(O)c(O)cc1O`, the max response with HaCat is -3.56%. Moreover, the Potency entry in the experiment on MCC-13, with MCC-26, in the experiment with C33A, with CAOV3, with CASKI and in the experiment on Es-2 was “inactive” throughout. The Potency entry with HeLa, with Hek293T [1], in the experiment with JEG-3 and in the experiment with OV90 was “inactive” each time. In the experiment with MKL-2, the Potency is 27.3 µM (active).

Consider `C[C@H](N)C(=O)N[C@@H](C)C(=O)NC1[C@H]2CN(c3nc4c(cc3F)c(=O)c(C(=O)O)cn4-c3ccc(F)cc3F)C[C@@H]12` (stereo partly specified), for which the max response in the experiment on HaCat is 0.555%. Further, the Potency entry with MCC-13, in the experiment with MCC-26, in the experiment on C33A, in the experiment with CAOV3, in the experiment with CASKI and in the experiment on Es-2 was “inactive” in each case. For the same compound, the Potency entry in the experiment with HeLa, with JEG-3 and in the experiment with OV90 was “inactive” in each case.

Regarding `CC(C)(Oc1ccc(Cl)cc1)C(=O)OCCCOC(=O)C(C)(C)Oc1ccc(Cl)cc1`, the max response was -1.93% in the experiment with HaCat and 1.4% in the experiment with NIH3T3. Besides, the Potency result with MCC-13, in the experiment on MCC-26, in the experiment on MKL-1, in the experiment on UISO, with WaGa and in the experiment with C33A was “inactive” throughout. The Potency result in the experiment on CAOV3, in the experiment on CASKI, in the experiment on Es-2, in the experiment with HeLa, in the experiment with Hek293T [1] and in the experiment on JEG-3 was “inactive” in each case. The Potency entry in the experiment on OV90 was “inactive”.

For the compound `CCCC(=O)O[C@]1(C(=O)CCl)[C@@H](C)C[C@H]2[C@@H]3CCC4=CC(=O)C=C[C@]4(C)[C@@]3(F)C(=O)C[C@@]21C`, the results for the max response in the experiment on HaCat and in the experiment on NIH3T3 were -2.69% and -3.48%, respectively. Further, the Potency entry with MCC-13, in the experiment with MCC-26, in the experiment on C33A, in the experiment on CASKI, in the experiment with Es-2 and with HeLa was “inactive” each time. Besides, the Potency entry with JEG-3 and in the experiment on OV90 was “inactive” throughout.

On to `O=S(=O)(O)c1ccc2nc(-c3ccccc3)[nH]c2c1`, for which the max response in the experiment with HaCat was -12.3%. In addition, the Potency result in the experiment on MCC-13, in the experiment with MCC-26, in the experiment on MKL-1, in the experiment with MKL-2, with UISO and in the experiment with CAOV3 was “inactive” in each case. In addition, the Potency result in the experiment on CASKI, with Es-2, with HeLa, in the experiment with Hek293T [1], in the experiment with JEG-3 and with OV90 was “inactive” each time.

For the compound `O=C1Nc2ccccc2C1(c1ccc(O)cc1)c1ccc(O)cc1`, the results for the max response in the experiment on HaCat and in the experiment with NIH3T3 were -55.1% and -21.7%, respectively. In addition, the Potency result with MCC-13, in the experiment on MCC-26, in the experiment on MKL-1, with MKL-2, with CASKI and in the experiment with Es-2 was “inactive” in each case. The Potency entry in the experiment with HeLa, in the experiment on Hek293T [1] and in the experiment on JEG-3 was “inactive” throughout.

`O=C1NC(=O)/C(=C/c2ccc3c(c2)OC(F)(F)O3)S1`: the results for the max response with HaCat and with NIH3T3 were -3.64% and -4.12%, respectively. Also, the Potency result with C33A, with CAOV3, in the experiment with CASKI and in the experiment with Hek293T [1] was “inactive” each time.

`CC(C)C[C@H](NC(=O)CNC(=O)[C@H](Cc1ccc(O)cc1)NC(=O)[C@H](CO)NC(=O)[C@H](Cc1c[nH]c2ccccc12)NC(=O)[C@H](Cc1cnc[nH]1)NC(=O)[C@@H]1CCC(=O)N1)C(=O)N[C@@H](CCCN=C(N)N)C(=O)N1CCC[C@H]1C(=O)NCC(N)=O` (stereo in doubt): in the experiment with KB-3-1, the max response was -12.3%. For the same compound, the Potency entry with MCC-13, with MCC-26, with MKL-1, with MKL-2 and with WaGa was “inactive” each time.

For `CN(C)C(=O)CNC(=O)Cc1ccccc1`, in the experiment on KB-3-1, the call was inactive. Also, the max response in the experiment on NIH3T3 is -5.07%. Moreover, the Potency result with MCC-13, in the experiment with MCC-26, in the experiment on MKL-1, in the experiment on MKL-2, in the experiment with UISO and in the experiment on WaGa was “inactive” each time. Further, the Potency entry in the experiment on C33A, in the experiment with CAOV3, in the experiment with CASKI, in the experiment with Es-2, with HeLa and with Hek293T [1] was “inactive” each time. Besides, the Potency result in the experiment with JEG-3 and in the experiment with OV90 was “inactive” throughout.

As to `O=C(O)Cc1ccccc1Oc1ccc(Cl)cc1Cl`, in the experiment on KB-3-1, the result was inactive. Besides, the max response in the experiment on NIH3T3 was -11.6%. Moreover, the Potency result with MCC-13, with MCC-26, with MKL-1, in the experiment with MKL-2, in the experiment with UISO and in the experiment with WaGa was “inactive” throughout. In addition, the Potency result with C33A, in the experiment on CAOV3, in the experiment on CASKI, with Es-2, with HeLa and with Hek293T [1] was “inactive” in each case. In addition, the Potency result in the experiment with JEG-3 and in the experiment with OV90 was “inactive” each time.

Turning to `CC(=O)Nc1ccn(C2COC(COC(=O)c3ccccc3)O2)c(=O)n1` (stereo unspecified), in the experiment on KB-3-1, the outcome was inactive. The Potency entry in the experiment with MCC-13, in the experiment on MCC-26, in the experiment with MKL-1, in the experiment on MKL-2, in the experiment on C33A and in the experiment with CASKI was “inactive” in each case. The Potency result in the experiment with HeLa, in the experiment on Hek293T [1] and with JEG-3 was “inactive” each time.

With `CCCCCCCCCCCCCCCCCCN(C)C`, the max response in the experiment on NIH3T3 was 0.657%. Moreover, the Potency entry in the experiment with MCC-13, with MCC-26, in the experiment with MKL-1, in the experiment with MKL-2, in the experiment with UISO and in the experiment on WaGa was “inactive” in each case. Further, the Potency entry in the experiment with C33A, in the experiment on CAOV3, in the experiment with CASKI, in the experiment on Es-2, in the experiment on HeLa and in the experiment with Hek293T [1] was “inactive” in each case. Also, the Potency result in the experiment with JEG-3 and in the experiment on OV90 was “inactive” each time.

Consider `COC(=O)C1=C(C)NC(COC(N)=O)=C(C(=O)OC(C)C)C1c1cccc(Cl)c1Cl` (stereo unspecified), for which the max response in the experiment on KB-3-1 is 2.72%. Further, the Potency with NIH3T3 was 15 µM (active). The Potency result with MCC-13, with MCC-26, in the experiment on MKL-1, with UISO, in the experiment with C33A and in the experiment on CAOV3 was “inactive” throughout. For the same compound, the Potency result in the experiment with CASKI, in the experiment with Es-2, in the experiment with HeLa, with Hek293T [1], in the experiment on JEG-3 and with OV90 was “inactive” throughout.

Consider `Cc1ccc(C(=O)C(=O)O)cc1C`, for which the max response with NIH3T3 was 2.73%. In addition, in the experiment with HEK293T [2], the outcome was inactive. The Potency result in the experiment on MCC-13, in the experiment on MCC-26, with MKL-1, in the experiment on MKL-2, in the experiment on UISO and in the experiment with WaGa was “inactive” each time. In addition, the Potency entry in the experiment with C33A, with CAOV3, with CASKI, in the experiment on Es-2, in the experiment with HeLa and in the experiment with Hek293T [1] was “inactive” each time. The Potency entry with JEG-3 and in the experiment with OV90 was “inactive” each time.

In the case of `COC(=O)c1c(Cl)c(Cl)c(C(=O)OC)c(Cl)c1Cl`, the max response in the experiment on KB-3-1 is -7.26%; with NIH3T3, -9.58%. Moreover, the Potency result in the experiment on MCC-13, in the experiment on MCC-26, in the experiment on MKL-1, with MKL-2, in the experiment with UISO and with WaGa was “inactive” each time. Besides, the Potency result in the experiment on C33A, in the experiment with CAOV3, in the experiment on CASKI, in the experiment on Es-2, in the experiment with HeLa and in the experiment on Hek293T [1] was “inactive” in each case. The Potency entry with JEG-3 and in the experiment with OV90 was “inactive” throughout.
